Compound activity deposited in PubChem BioAssay by The Scripps Research Institute Molecular Screening Center.
PPARg SRC-3 ag – PPARgamma agonists recruiting SRC-3 coactivator, primary screen, biochemical | Peroxisome proliferator-activated receptor gamma (Homo sapiens), P37231 | biochemical PPARgamma/SRC-3 coactivator recruitment assay | activation, % at 8 µM | actives 0.26% (n = 200,000) | AID 731, 2007; in the data active means activation above about 23%
Target sequence (P37231 whole entry, looked up): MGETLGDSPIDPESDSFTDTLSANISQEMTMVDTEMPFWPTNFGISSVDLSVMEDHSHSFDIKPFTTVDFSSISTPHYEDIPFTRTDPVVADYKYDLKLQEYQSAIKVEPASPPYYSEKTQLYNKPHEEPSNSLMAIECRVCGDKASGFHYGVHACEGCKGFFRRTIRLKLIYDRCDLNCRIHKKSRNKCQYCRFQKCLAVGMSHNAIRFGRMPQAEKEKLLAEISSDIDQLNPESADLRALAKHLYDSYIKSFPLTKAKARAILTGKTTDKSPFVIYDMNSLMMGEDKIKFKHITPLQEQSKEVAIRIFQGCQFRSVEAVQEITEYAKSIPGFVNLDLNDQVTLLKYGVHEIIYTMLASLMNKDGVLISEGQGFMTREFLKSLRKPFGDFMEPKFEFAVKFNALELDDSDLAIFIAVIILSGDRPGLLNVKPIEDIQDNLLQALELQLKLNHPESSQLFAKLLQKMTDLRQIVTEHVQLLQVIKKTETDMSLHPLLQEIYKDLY
PPARg SRC1 recr – PPARgamma agonists recruiting SRC-1 coactivator, primary screen, biochemical; AID 631, 2007; activation, % at 8 µM; PPARgamma-SRC-1 coactivator recruitment biochemical assay; Peroxisome proliferator-activated receptor gamma (Homo sapiens), P37231; actives 0.41% (n = 200,000); in the data active means activation above about 19%
SRC2 TRFRET art – TR-FRET signal artefacts, primary screen, artefact control for PPARgamma SRC-2 agonist project, biochemical. TR-FRET artefact counter-screen; hits give high values. TR-FRET ratio at 8 µM. actives 0.4% (n = 200,000)
SRC3 TRFRET art – TR-FRET detection interference compounds, artefact control for PPARgamma SRC-3 recruitment agonists, biochemical, TR-FRET ratio; actives 0.39% (n = 99,000); TR-FRET artefact counter-screen, PPARgamma/SRC-3 format; hits give high values; TR-FRET ratio at 8 µM
PPARg SRC-2 ag – agonists of PPARg-SRC-2 recruitment, primary screen, biochemical, HTS. PPARgamma LBD-SRC-2 recruitment. activation, % at 8 µM. actives 0.34% (n = 200,000); in the data active means activation above about 22%
SRC1 TRFRET art – TR-FRET detection interference compounds, primary screen, artefact control for PPARgamma SRC-1 recruitment agonists, biochemical, TR-FRET emission ratio; TR-FRET detection artefact counter-screen; hits give high values; TR-FRET ratio at 8 µM; actives 0.34% (n = 99,000); AID 1051, 2008; in the data active means TR-FRET ratio above about 2300
PPARg SRC2 ag – agonists of PPARgamma SRC-2 coactivator recruitment, confirmation, biochemical, HTS. shares compounds with PPARg SRC-3 ag. actives 52% (n = 790). biochemical SRC-2 recruitment by PPARgamma. activation, % at 8 µM; in the data active means activation above about 22%
PPARg SRC1 ag – PPARgamma agonists recruiting SRC-1 coactivator, confirmation, biochemical. shares compounds with PPARg SRC-3 ag. PPARgamma–SRC-1 coactivator recruitment biochemical assay. activation, % at 8 µM. actives 43% (n = 790). AID 1300, 2008; in the data active means activation above about 20%
PPARg SRC3 conf – PPARgamma-driven SRC-3 coactivator recruitment agonists, confirmation, biochemical; AID 1301, 2008; actives 29% (n = 790); biochemical PPARgamma-SRC-3 coactivator recruitment, agonist mode; shares compounds with PPARg SRC-3 ag; activation, % at 8 µM; in the data active means activation above about 24%
Each line names hits and unclear results; the compound was inactive in the other large screens (follow-up assays come after a bar, where shown). Hits are enriched below; roughly 0.9% of the tested compounds scored in any of these assays. Unless noted, no stated cut-off is given here; in the data, active means TR-FRET ratio above about 2000; inactive means the rest.

CCC1=NN2C(=N)/C(=C\c3cccn3-c3cccc(Cl)c3)C(=O)N=C2S1	PPARg SRC-3 ag 28 | PPARg SRC2 ag inactive | PPARg SRC1 ag inactive | PPARg SRC3 conf inactive
Cc1ccc(C2C(C(=O)c3ccco3)=C(O)C(=O)N2c2nnc(C)s2)cc1 (stereo not drawn)	PPARg SRC-3 ag 34, PPARg SRC1 recr 24 (no result: SRC3 TRFRET art, SRC1 TRFRET art) | PPARg SRC2 ag inactive | PPARg SRC1 ag inactive | PPARg SRC3 conf inactive
Cc1cc(C)cc(C(=O)NCC(=O)OCC(=O)NCC(F)(F)F)c1	none
CC1=NOC(=O)/C1=C\c1ccc(-c2ccccc2Br)o1	PPARg SRC-3 ag 51, PPARg SRC1 recr 82, SRC2 TRFRET art 3893, SRC3 TRFRET art 3608, PPARg SRC-2 ag 118, SRC1 TRFRET art 4294 | PPARg SRC2 ag 79 | PPARg SRC1 ag 61 | PPARg SRC3 conf 58
COc1cc(CC(CC(=O)O)CC(C)OCc2ccccc2)cc(OC)c1 (stereo not drawn)	none
O=C(Oc1c(Br)cc(Br)c2cccnc12)N1CCCCC1	PPARg SRC1 recr 29 | PPARg SRC2 ag inactive | PPARg SRC1 ag inactive | PPARg SRC3 conf inactive
Cc1nc2ccc3nc(NC(=O)c4ccc5c(c4)OCCO5)sc3c2s1	PPARg SRC-3 ag 157, PPARg SRC1 recr 117, SRC2 TRFRET art 2067 (no result: SRC3 TRFRET art, SRC1 TRFRET art) | PPARg SRC2 ag 92 | PPARg SRC1 ag 71 | PPARg SRC3 conf 58
COc1ccc(C2(c3ccc(O)cc3O)CC(c3ccccc3Cl)NC(=S)N2)cc1 (stereo not drawn)	none
Cc1ccc(-c2n[nH]c(=S)n2C)cc1Cl	PPARg SRC1 recr 26 | PPARg SRC2 ag inactive | PPARg SRC1 ag inactive | PPARg SRC3 conf inactive
COc1ccc(C(=O)Nc2nc3ccc4nc(C)sc4c3s2)cc1	PPARg SRC-3 ag 56, PPARg SRC1 recr 67 (no result: SRC3 TRFRET art, SRC1 TRFRET art) | PPARg SRC2 ag 45 | PPARg SRC1 ag 29 | PPARg SRC3 conf 27
CCC1=NN(S(=O)(=O)c2ccc(C)cc2)C(O)(C(F)(F)F)C1 (stereo not drawn)	none
CN(C)c1ccc(N=Cc2ccco2)cc1	PPARg SRC-3 ag 74, PPARg SRC1 recr 67, SRC2 TRFRET art 2974, PPARg SRC-2 ag 85 (no result: SRC3 TRFRET art, SRC1 TRFRET art) | PPARg SRC2 ag inactive | PPARg SRC1 ag inactive | PPARg SRC3 conf inactive
O=C(C1=C(O)C(=O)N(CCCN2CCOCC2)C1c1ccncc1)c1cc2ccccc2o1 (stereo not drawn)	PPARg SRC1 recr 23, SRC3 TRFRET art 2068, SRC1 TRFRET art 2425 | PPARg SRC2 ag 25 | PPARg SRC1 ag inactive | PPARg SRC3 conf inactive
CC(C)(C)SCCNC(=O)Nc1ccccc1	none
CCCCCCc1cc2cc(S(=O)(=O)c3ccc(F)c(Cl)c3)c(=O)oc2cc1O	none
O=C1c2ccccc2-c2onc3ccc(NCc4ccco4)c1c23	PPARg SRC1 recr 31.7, SRC3 TRFRET art 2084, PPARg SRC-2 ag 35.4 | PPARg SRC2 ag 22.7 | PPARg SRC1 ag inactive | PPARg SRC3 conf inactive
CCN1CCc2c(OCC(=O)N3CCCCC3)cccc2C1=O	none
O=C(Cc1sc(-c2ccccc2Cl)nc1-c1ccccc1)Nc1ccc(F)cc1	PPARg SRC1 recr 29, SRC2 TRFRET art 2292 (no result: SRC3 TRFRET art, SRC1 TRFRET art) | PPARg SRC2 ag inactive | PPARg SRC1 ag inactive | PPARg SRC3 conf inactive
CN(C)CCN1C(=O)C(O)=C(C(=O)c2cc3ccccc3o2)C1c1cccc(Br)c1 (stereo not drawn)	PPARg SRC-3 ag 58, PPARg SRC1 recr 36, SRC2 TRFRET art 2387, PPARg SRC-2 ag 45 (no result: SRC3 TRFRET art, SRC1 TRFRET art) | PPARg SRC2 ag 38 | PPARg SRC1 ag 26 | PPARg SRC3 conf 26
Cc1ccc(Sc2c(O)c3ccccc3n(C)c2=O)cc1	PPARg SRC1 recr 24, SRC2 TRFRET art 2048, SRC3 TRFRET art 2226, PPARg SRC-2 ag 26 | PPARg SRC2 ag 22 | PPARg SRC1 ag inactive | PPARg SRC3 conf inactive
C=CCNC(=S)NNC(=O)c1ccc(=O)n(Cc2ccc(Cl)cc2Cl)c1	PPARg SRC-3 ag 31 | PPARg SRC2 ag inactive | PPARg SRC1 ag inactive | PPARg SRC3 conf inactive
Clc1ccc(Cl)c2sc(N3CCCC3)nc12	none (no result: SRC3 TRFRET art, SRC1 TRFRET art)
CS(=O)(=O)Nc1ccccc1C(=O)NCc1ccco1	PPARg SRC-3 ag 26 (no result: SRC3 TRFRET art, SRC1 TRFRET art) | PPARg SRC2 ag inactive | PPARg SRC1 ag inactive | PPARg SRC3 conf inactive
COc1ccc(C(=O)Nc2cccc3c2C(=O)NC3=O)cc1S(=O)(=O)N1CCOCC1	PPARg SRC1 recr 21 (no result: SRC3 TRFRET art, SRC1 TRFRET art) | PPARg SRC2 ag inactive | PPARg SRC1 ag inactive | PPARg SRC3 conf inactive
CN(C)c1ccc(C=Nc2ccc(N(C)C)cc2)cc1	PPARg SRC-3 ag 104, PPARg SRC1 recr 69, SRC2 TRFRET art 2825, PPARg SRC-2 ag 95 (no result: SRC3 TRFRET art, SRC1 TRFRET art) | PPARg SRC2 ag inactive | PPARg SRC1 ag inactive | PPARg SRC3 conf inactive
O=C(O)/C=C\C(=O)NCc1cccnc1	none
CC1(C)CC2CC(C)(CN2C(=O)COC(=O)CNC(=O)c2ccc(Cl)c(Cl)c2)C1 (stereo not drawn)	none
CC1CCCN(S(=O)(=O)c2ccc(S(=O)(=O)N3CCC4(CC3)OCCO4)cc2)C1 (stereo not drawn)	none
CC1=NNC(=O)C1CCC(=O)N/N=C(\C)c1ccccc1 (stereo not drawn)	none
Cc1cc(NC(=O)COc2ccc3oc4ccccc4c3c2)no1	PPARg SRC1 recr 27 (no result: SRC3 TRFRET art, SRC1 TRFRET art) | PPARg SRC2 ag inactive | PPARg SRC1 ag inactive | PPARg SRC3 conf inactive
COc1ccc(C2C(C#N)=C(N)Oc3cc(C)[nH]c(=O)c32)c(OC)c1OC (stereo not drawn)	none (no result: SRC3 TRFRET art, SRC1 TRFRET art)
CCN(CC)S(=O)(=O)c1cccc(-c2n[nH]c(=S)n2C)c1	none
O=C1c2cccc(OCC(=O)N3CCCc4ccccc43)c2CCN1Cc1ccc(Br)cc1	none
Cc1ccc(O)c(C(CC(=O)NC2CCCCC2)c2ccccc2)c1 (stereo not drawn)	none
O=C(C1=C(O)C(=O)N(CCc2ccccc2)C1c1ccncc1)c1cc2ccccc2o1 (stereo not drawn)	PPARg SRC1 recr 21, SRC2 TRFRET art 2092, SRC3 TRFRET art 2106, PPARg SRC-2 ag 25, SRC1 TRFRET art 2514 | PPARg SRC2 ag 26 | PPARg SRC1 ag inactive | PPARg SRC3 conf inactive
O=C(O)c1sc2cccc(Cl)c2c1Cl	none
